Measured values as given in PubChem BioAssay (EPA / NIEHS).
“And” between values parts separate entries of the source, which are not always exact repeats. Identical values can stand only once. Some compounds were tested as several samples or in several runs, with calls that do not always agree. The source made the active and inactive calls. How the source made its calls: active means hit-call score of the fitted dose curve at least 0.9, where 1 is the maximum; inactive means score below 0.9.

Experiments:
Details in all cases: mRNA level, 48 h; actives raise or lower the signal
[1] = read-out: MicroRNA 122 (MIR122), gene 406906; assay: LTEA_HepaRG_MIR122: Life Technologies and Expression Analysis (LTEA) Assay for MicroRNA 122 (MIR122) using HepaRG (AID 2283516); further: the transcript read is the microRNA miR-122
Method in brief: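 Human liver HepaRG cultures receive test chemicals for 48 h at eight half-log concentrations from 100 uM. Expression is quantified by qRT-PCR with ACTB/GAPDH/POLR2A normalization and fitted bidirectionally against 0.5% DMSO.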

[2] = read-out: matrix metalloproteinase-10 (MMP10), MMP10 (gene 4319); assay: LTEA_HepaRG_MMP10: Life Technologies and Expression Analysis (LTEA) Assay for matrix metalloproteinase-10 (MMP10) using HepaRG (AID 2283517)
Method in brief: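 In differentiated HepaRG cultures kept in 0.5% DMSO, test chemicals act for 48 h over an eight-point range with a top dose of 100 uM. Expression is then quantified by TaqMan RT-PCR against ACTB, GAPDH and POLR2A.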

MYC, MYC (gene 4609) = assay: LTEA_HepaRG_MYC: Life Technologies and Expression Analysis (LTEA) Assay for MYC using HepaRG (AID 2283518)
Method in brief: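 Differentiated HepaRG cells exposed 48 h in serum-free induction medium to 8 concentrations (top 100 uM, half-log steps; 0.5% DMSO), duplicate. MYC mRNA measured by Fluidigm qRT-PCR, normalized to ACTB, GAPDH, POLR2A; bidirectional fit versus DMSO.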

[3] = read-out: matrix metalloproteinase-3 (MMP3), MMP3 (gene 4314); assay: LTEA_HepaRG_MMP3: Life Technologies and Expression Analysis (LTEA) Assay for matrix metalloproteinase-3 (MMP3) using HepaRG (AID 2283519)
Method in brief: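 Human liver HepaRG cultures received chemicals (top concentration 100 uM, 0.5% DMSO) for 48 h in duplicate. MMP3 mRNA induction or loss was then assessed via TaqMan qRT-PCR with housekeeping-gene normalisation.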

[4] = read-out: Paternally Expressed 10 (PEG10), PEG10 (gene 23089); assay: LTEA_HepaRG_PEG10: Life Technologies and Expression Analysis (LTEA) Assay for Paternally Expressed 10 (PEG10) using HepaRG (AID 2283520);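 on AC50: PEG10 transcript by qRT-PCR normalised to ACTB GAPDH and POLR2A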
Method in brief: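 Human HepaRG cultures are dosed for 48 h across an eight-point half-log series starting at 100 uM, with 0.5% DMSO as vehicle and baseline. Gain or loss of PEG10 transcript is measured by qRT-PCR and fitted in both directions.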

[5] = read-out: Nuclear factor NF-kappa-B p105 subunit (Homo sapiens) (UniProt P19838); assay: LTEA_HepaRG_NFKB1: Life Technologies and Expression Analysis (LTEA) Assay for Nuclear Factor Kappa B Subunit 1 (NFKB1) using HepaRG (AID 2283521)
Method in brief: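 Differentiated human HepaRG cells were exposed for 48 h in serum-free induction medium to eight concentrations (top 100 uM, half-log steps, 0.5% DMSO), in duplicate. NFKB1 mRNA was measured by TaqMan qRT-PCR, normalized to ACTB/GAPDH/POLR2A, and fitted bidirectionally against DMSO.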

[6] = read-out: Protein phosphatase 2A (PPP2R4), PTPA (gene 5524); assay: LTEA_HepaRG_PPP2R4: Life Technologies and Expression Analysis (LTEA) Assay for Protein phosphatase 2A (PPP2R4) using HepaRG (AID 2283522)
Method in brief: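 Cells were plated, cultured 48 h, switched to serum-free induction medium, then dosed for 48 h (8 points, max 100 uM, 0.5% DMSO). RNA was isolated and PPP2R4 expression measured by TaqMan qRT-PCR.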

[7] = read-out: Phosphatase and tensin (PTEN), PTEN (gene 5728); assay: LTEA_HepaRG_PTEN: Life Technologies and Expression Analysis (LTEA) Assay for Phosphatase and tensin (PTEN) using HepaRG (AID 2283523)
Method in brief: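 Expression of PTEN is quantified in the human liver line HepaRG following two days of dosing (top concentration 100 uM, half-log dilutions, 0.5% DMSO). Values derive from bidirectional curve fitting relative to DMSO controls.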

[8] = read-out: solute carrier (SLC22A1), SLC22A1 (gene 6580); assay: LTEA_HepaRG_SLC22A1: Life Technologies and Expression Analysis (LTEA) Assay for solute carrier (SLC22A1) using HepaRG (AID 2283524)
Method in brief: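 Transcript induction or suppression of SLC22A1 in human HepaRG cultures is scored after 48 h chemical treatment, with DMSO (0.5%) as baseline for bidirectional fitting. Concentrations span eight half-log points topping at 100 uM.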

[9] = read-out: Pyruvate Dehydrogenase Kinase 4 (PDK4), PDK4 (gene 5166); assay: LTEA_HepaRG_PDK4: Life Technologies and Expression Analysis (LTEA) Assay for Pyruvate Dehydrogenase Kinase 4 (PDK4) using HepaRG (AID 2283525)
Method in brief: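 Eight-point, half-log concentration series (max 100 uM, 0.5% DMSO) applied to differentiated HepaRG cells for 48 h in duplicate. Endpoint: PDK4 mRNA induction or repression by qRT-PCR against DMSO baseline.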

Measured: AC50

Sequence of Nuclear factor NF-kappa-B p105 subunit (Homo sapiens) (P19838 whole entry, looked up): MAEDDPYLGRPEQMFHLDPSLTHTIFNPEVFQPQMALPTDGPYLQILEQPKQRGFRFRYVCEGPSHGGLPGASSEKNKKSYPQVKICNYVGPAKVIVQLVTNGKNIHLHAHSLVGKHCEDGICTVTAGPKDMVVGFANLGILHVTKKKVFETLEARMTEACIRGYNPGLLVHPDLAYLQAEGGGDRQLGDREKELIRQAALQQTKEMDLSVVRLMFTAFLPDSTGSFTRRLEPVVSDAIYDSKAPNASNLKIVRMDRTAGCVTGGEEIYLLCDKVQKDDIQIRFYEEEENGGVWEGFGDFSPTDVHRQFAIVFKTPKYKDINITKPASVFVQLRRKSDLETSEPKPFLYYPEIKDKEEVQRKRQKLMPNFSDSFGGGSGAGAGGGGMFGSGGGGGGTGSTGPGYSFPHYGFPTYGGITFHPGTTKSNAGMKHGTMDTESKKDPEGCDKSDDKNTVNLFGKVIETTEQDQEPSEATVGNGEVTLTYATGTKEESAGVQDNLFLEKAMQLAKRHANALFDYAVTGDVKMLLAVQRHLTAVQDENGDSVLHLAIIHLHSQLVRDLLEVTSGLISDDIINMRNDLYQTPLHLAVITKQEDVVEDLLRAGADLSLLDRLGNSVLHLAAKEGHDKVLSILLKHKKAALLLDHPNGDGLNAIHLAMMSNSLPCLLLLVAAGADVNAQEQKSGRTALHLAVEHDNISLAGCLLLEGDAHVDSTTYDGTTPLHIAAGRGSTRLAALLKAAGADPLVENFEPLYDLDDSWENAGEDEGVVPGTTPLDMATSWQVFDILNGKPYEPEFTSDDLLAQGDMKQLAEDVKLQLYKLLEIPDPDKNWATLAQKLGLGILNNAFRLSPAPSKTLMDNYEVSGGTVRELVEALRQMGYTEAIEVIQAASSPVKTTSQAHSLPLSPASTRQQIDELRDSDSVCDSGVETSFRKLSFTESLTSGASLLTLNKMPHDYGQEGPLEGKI

N#CC(CCc1ccc(Cl)cc1)(Cn1cncn1)c1ccccc1 (stereo not drawn)
inactive: [5] | [6] | [7] | [9]
active: [1] 66 µM | [2] 74.2 µM | MYC, MYC (gene 4609) 65.2 µM | [3] 86 µM | [4] 9.92 µM | [8] 71.5 µM

CON(C)C(=O)Nc1ccc(Cl)c(Cl)c1
active: MYC, MYC (gene 4609) 78.6 µM | [4] 65.3 µM | [8] 50 µM
inactive: all other assays above

N#Cc1cc(Br)c(O)c(Br)c1
inactive: [2] | MYC, MYC (gene 4609)
active: [1] 14.2 µM | [3] 2.69 µM | [4] 10.5 µM | [5] 5.8 µM | [6] 10.7 µM | [7] 26.1 µM | [8] 16.2 µM | [9] 9.64 µM

COc1ccc(C(c2ccc(OC)cc2)C(Cl)(Cl)Cl)cc1
active: [1] 79.4 µM | MYC, MYC (gene 4609) 49.8 µM | [8] 84.8 µM
inactive: all other assays above

CCCCC(CC)COC(=O)c1ccccc1C(=O)OCC(CC)CCCC (stereo not drawn)
inactive: all assays above

C=CC1(C)OC(=O)N(c2cc(Cl)cc(Cl)c2)C1=O (stereo not drawn)
active: [4] 34.1 µM | [9] 50 µM
inactive: all other assays above

Cc1c(F)c(F)c(COC(=O)C2C(/C=C(\Cl)C(F)(F)F)C2(C)C)c(F)c1F (stereo not drawn)
active: [8] 12.3 µM
inactive: all other assays above

CCOc1cc(Oc2ccc(C(F)(F)F)cc2Cl)ccc1[N+](=O)[O-]
active: [1] 37 µM | [2] 50 µM | MYC, MYC (gene 4609) 28.4 µM | [4] 24.9 µM | [8] 38.6 µM
inactive: all other assays above

COC(=O)c1ccccc1C(=O)OC
inactive: all assays above

CCCCOC(=O)c1ccccc1C(=O)OCCCC
inactive: all assays above

CCCN(CCC)c1c([N+](=O)[O-])cc(S(N)(=O)=O)cc1[N+](=O)[O-]
active: [1] 95.7 µM | [2] 74.1 µM | MYC, MYC (gene 4609) 86.2 µM | [3] 83.6 µM | [4] 96.3 µM and 41 µM and 7.55 µM | [6] 72 µM | [7] 93.1 µM and 75.5 µM and 76.5 µM | [8] 57 µM | [9] 92.7 µM and 50 µM and 83.9 µM
inactive: [1] | [2] | MYC, MYC (gene 4609) | [3] | [5] | [6] | [8]

COP(N)(=O)SC (stereo not drawn)
inactive: all assays above

CCOC(=O)CC(SP(=S)(OC)OC)C(=O)OCC (stereo not drawn)
inactive: all assays above

CNC(=S)S
inactive: all assays above

CC(C)C1(C)N=C(c2nc3ccccc3cc2C(=O)O)NC1=O (stereo not drawn)
inactive: all assays above

COC(=O)C(C)Oc1ccc(Oc2ccc(Cl)cc2Cl)cc1 (stereo not drawn)
active: [4] 10.4 µM | [8] 50 µM | [9] 32.6 µM
inactive: all other assays above

CN(C)C(=S)SSC(=S)N(C)C
inactive: all assays above

CCNc1nc(Cl)nc(NC(C)C)n1
inactive: all assays above

C=CCC1=C(C)C(OC(=O)C2C(C=C(C)C)C2(C)C)CC1=O (stereo not drawn)
active: [1] 90.8 µM and 22.5 µM | [4] 68.4 µM and 79.7 µM and 28.2 µM | [8] 86.3 µM and 83.2 µM and 50 µM | [9] 50 µM
inactive: [1] | [2] | MYC, MYC (gene 4609) | [3] | [5] | [6] | [7] | [9]

O=C(O)COc1nc(Cl)c(Cl)cc1Cl
active: [4] 3.29 µM | [9] 51 µM
inactive: all other assays above

CC(Oc1ccc(Cl)cc1Cl)C(=O)O (stereo not drawn)
active: [9] 50 µM
inactive: all other assays above

CCCC1COC(Cn2cncn2)(c2ccc(Cl)cc2Cl)O1 (stereo not drawn)
active: [1] 49.5 µM | [2] 77.8 µM | MYC, MYC (gene 4609) 35.4 µM | [3] 89.4 µM | [4] 15 µM | [8] 40.5 µM | [9] 12.3 µM
inactive: [5] | [6] | [7]

CCOC(=O)C(Cl)Cc1cc(-n2nc(C)n(C(F)F)c2=O)c(F)cc1Cl (stereo not drawn)
inactive: all assays above

C=CCC1=C(C)[C@@H](OC(=O)[C@@H]2[C@@H](C=C(C)C)C2(C)C)CC1=O
active: [4] 22.6 µM | [8] 50 µM
inactive: all other assays above
